# In the supplement of paper PMC3334620:
# Whole data set: some 33,000 sequences, median “E-score (-0.5 to 0.5)” near -0.021, cut for the highest 2% near 0.32. The entries come from a sample that favours the highest values as a whole.
# Molecular target: T1, Zap1 (UniProt P47043)
# T1 sequence: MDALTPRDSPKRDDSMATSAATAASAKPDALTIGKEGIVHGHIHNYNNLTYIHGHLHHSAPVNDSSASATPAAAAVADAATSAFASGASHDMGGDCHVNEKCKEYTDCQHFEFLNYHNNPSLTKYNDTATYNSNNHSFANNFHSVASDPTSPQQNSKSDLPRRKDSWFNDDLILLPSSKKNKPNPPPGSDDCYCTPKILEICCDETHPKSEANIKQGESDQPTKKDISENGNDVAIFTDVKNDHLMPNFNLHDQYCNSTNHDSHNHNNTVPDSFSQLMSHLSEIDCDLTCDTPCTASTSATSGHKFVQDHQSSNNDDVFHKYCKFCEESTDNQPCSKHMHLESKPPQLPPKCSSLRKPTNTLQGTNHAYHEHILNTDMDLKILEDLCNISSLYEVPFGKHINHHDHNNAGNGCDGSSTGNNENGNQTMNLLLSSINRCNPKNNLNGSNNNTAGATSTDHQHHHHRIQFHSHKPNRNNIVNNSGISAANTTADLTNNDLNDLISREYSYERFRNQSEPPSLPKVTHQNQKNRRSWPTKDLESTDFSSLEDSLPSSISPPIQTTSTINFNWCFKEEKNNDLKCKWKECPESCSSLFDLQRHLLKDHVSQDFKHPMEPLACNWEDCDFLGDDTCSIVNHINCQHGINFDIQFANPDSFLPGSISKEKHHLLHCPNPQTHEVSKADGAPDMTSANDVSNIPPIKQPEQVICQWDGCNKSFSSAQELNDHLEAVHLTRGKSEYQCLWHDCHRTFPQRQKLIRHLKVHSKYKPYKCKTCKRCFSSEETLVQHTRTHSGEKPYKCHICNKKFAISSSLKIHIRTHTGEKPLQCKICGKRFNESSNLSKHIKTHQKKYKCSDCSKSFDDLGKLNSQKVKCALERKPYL
# Assay: PBM E-score (8-mer binding enrichment) (E-score (-0.5 to 0.5)); higher = stronger / more preferred TF binding
# Conditions: protein concentration: 200 nM; construct: GST-full length
# Description: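 Universal 'all 10-mer' protein binding microarrays (Agilent AMADID 015681) probed with GST-tagged S. cerevisiae TFs (full-length or DBD) made by in vitro transcription/translation (PURExpress), about 100-200 nM. Bound TF was detected with fluorescent anti-GST. Each ungapped 8-mer (which stands for itself and its reverse complement) is scored by the PBM enrichment score (E-score), a modified Wilcoxon-Mann-Whitney statistic from -0.5 to +0.5, computed with the Universal PBM Analysis Suite. Scale: above 0.35 generally sequence-specific binding.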
row,Sequence,PBM E-score
1,CCGTAACA,0.0988
2,GCCTTGAA,0.0337
3,GGTTAAAA,0.385
4,AACCGCGT,0.227
5,ACGGGTTC,0.0245
6,AGCAGTAT,0.0154
7,CCTCTGTC,0.0337
8,CCCCGCGC,-0.138
9,TAACCACA,0.417
10,ACCTGAAT,0.136
11,AAGGTAAT,0.322
12,AACCCTAA,0.452
13,TCCCTGCA,0.0185
14,ACAGGTTG,0.147
15,ATCCCTAG,0.0856
16,CTTGACCA,0.147
17,CTCTCACC,0.0392
18,ATGGGCGG,-0.125
19,AGCCTCTA,-0.101
20,ATGCCACC,-0.11
21,ATAACCAA,0.437
22,AACCATTA,0.365
23,TAAGGTAA,0.271

row,Sequence,PBM E-score
1,TATAACCA,0.45
2,AGGGTAGG,0.32
3,ACCGCAAC,0.341
4,GTGCTGAA,-0.117
5,TTAACCAA,0.317
6,CTACTGTA,-0.0171
7,AGGGGTCG,0.0682
8,CTGGTTTC,0.124
9,TCCTACCA,-0.13
10,TCGCCACA,-0.04
11,AGGGTCGG,0.126
12,AGTAGCAG,-0.0921
13,ATGGGTTC,0.116
14,AATCACAC,0.0533
15,ATGGTAAA,0.0888
16,AAATGAAA,0.23
17,AGTTCAGG,0.0101
18,TAGCCTAA,-0.0154
19,CCCTTTTA,0.0826
20,AAGATAGC,-0.144
21,ATCGTGCG,0.158
22,ACCTTAAG,0.269
23,GCCAACAA,0.192

row,Sequence,PBM E-score
1,AACGAATA,-0.00355
2,AGTTTGCA,-0.0409
3,CTCCTTCA,-0.168
4,ACAGGGTC,0.315
5,ATAGGTTG,0.16
6,CAGCATGG,-0.00544
7,ACCCTGGA,0.161
8,GAAGGTGC,0.0253
9,GGAACCGA,-0.0122
10,AAGGTCAT,0.444
11,TTATATAA,0.331
12,GGAGGTAA,0.289
13,ATGGGTTG,0.234
14,AACCCCCG,-0.149
15,CGGTTGCA,-0.0132
16,CTGTTACA,0.0543
17,CCCAACCA,0.123
18,CGAGAGGA,-0.0403
19,GCGCCTTA,-0.066
20,GGTACTCA,0.329
21,CCTAGAGG,0.366
22,TCACGCAA,0.0552
23,AAGCACGT,-0.3

row,Sequence,PBM E-score
1,ACGCGAAG,0.0536
2,ACCCGGTC,-0.0272
3,GTCCTCTA,-0.0992
4,TACCTACA,0.137
5,GTCCCTTA,0.0953
6,AAGTAACC,0.393
7,AAGGAGGA,-0.291
8,CTGCCAGA,-0.0969
9,AGAGGTCC,0.201
10,CCTTCACA,0.0885
11,GATGACCA,0.129
12,ATGTCACG,-0.195
13,ACGGTTGC,0.117
14,CCGCGCGC,0.0679
15,AAGCTATT,-0.138
16,GCCCCACC,0.283
17,CCCAAAGG,0.23
18,AGGCCACT,-0.13
19,TCTTCGAA,0.00843
20,CCAACCCC,0.224
21,AACCGCGG,0.374
22,GGTGTCAC,0.0261
23,AAATAACC,0.42

row,Sequence,PBM E-score
1,AACCTGTG,0.207
2,AGCCACAG,-0.199
3,AGGTACCC,0.451
4,TATTAGAA,0.159
5,GACCCTCA,0.189
6,CATAGTGC,-0.16
7,ATGGGTCA,0.359
8,GACTTAGC,-0.317
9,ATGGATTG,-0.0434
10,AGCTGTCC,-0.225
11,ACATACCC,0.347
12,TACCTAAA,0.199
13,AAACCACG,-0.0205
14,ACCCTTAG,0.432
15,ACCTTTTA,0.411
16,AAACCTGT,0.0581
17,CCCCTAGA,0.147
18,CTTAGAGC,0.0313
19,AAAACCCT,0.362
20,CAGGTTTC,0.198
21,GGCTAGCC,-0.248
22,CGGGTCCC,-0.116
23,AAACCTAT,0.164
